According to PubChem BioAssay (EPA / NIEHS):
Activity calls are given as the source filed them. The calls were made as follows: active = hit-call score of the fitted dose curve at least 0.9, where 1 is the maximum; inactive = score below 0.9.

Experiment: ATG_NF_kB_CIS: Attagene CIS-FACTORIAL HepG2 Assay for human Nuclear Factor Kappa B (NF-kB) (AID 2282991)
Conditions: HepG2 Attagene cis-factorial NF-kB reporter mRNA; actives raise or lower the signal
Summary of the method: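 After 24 h compound incubation, transfected HepG2 cells yield total RNA; reporter cDNA is PCR-amplified, end-labelled with 6-FAM, HpaI-digested and analysed on a genetic analyser. Endogenous factor activity, DMSO-referenced bidirectional fit.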
In the case of O=C1C(Cl)=C(Cl)C(=O)C(Cl)=C1Cl, the AC50 is reported as 34.6 µM (active). With CC1CCC(=O)O1 (stereo not drawn) the outcome was “inactive”. In the case of COc1cc(OC)c(OC)cc1C=O, the outcome is reported as “inactive”. With CC(C)c1ccc(O)cc1 the outcome was “inactive”. In the case of CC(C)(c1cc(Cl)c(O)c(Cl)c1)c1cc(Cl)c(O)c(Cl)c1, the AC50 is reported as 9 µM (active). In the case of [N-]=[N+]=CC(=O)OC[C@H](N)C(=O)O, the outcome is reported as “inactive”. With COCC(=O)N(c1c(C)cccc1C)N1CCOC1=O the outcome was “inactive”. In the case of CC(C)CCCCCCCOP(=O)(Oc1ccccc1)Oc1ccccc1, the outcome is reported as “inactive”. For C=COCCCl, the outcome was “inactive”. With C=CCN(CC=C)C(=O)C(Cl)Cl the outcome was “inactive”. With CC[N+](=O)[O-] the outcome was “inactive”. With CC(Cc1ccc(C(C)(C)C)cc1)CN1C[C@@H](C)O[C@@H](C)C1 (stereo partly drawn) the AC50 was 21 µM (active). In the case of CCOC(=O)N(C)N=O, the outcome is reported as “inactive”. In the case of O=CNC(N1CCN(C(NC=O)C(Cl)(Cl)Cl)CC1)C(Cl)(Cl)Cl (stereo not drawn), the outcome is reported as “inactive”. In the case of CCC[N+](=O)[O-], the outcome is reported as “inactive”. In the case of CC(C)C#N, the outcome is reported as “inactive”. For CCCCCc1cc(O)cc(O)c1, the outcome was “inactive”. In the case of c1ccc(Nc2ccc3ccccc3c2)cc1, the outcome is reported as “inactive”. In the case of CSc1nc(N=[N+]=[N-])nc(NC(C)C)n1, the outcome is reported as “inactive”. In the case of CC=Cc1ccc2c(c1)OCO2, the outcome is reported as “inactive”. For ClC1=C(Cl)[C@]2(Cl)[C@@H]3[C@@H](Cl)[C@H](Cl)C[C@@H]3[C@@]1(Cl)C2(Cl)Cl, the outcome was “inactive”. In the case of CCC(C)c1cc(C(C)(C)C)cc(-n2nc3ccccc3n2)c1O (stereo not drawn), the outcome is reported as “inactive”. In the case of CC1(C)C(=O)NC(=O)NC1=O, the outcome is reported as “inactive”. In the case of CC(=O)/C=C/c1ccccc1, the outcome is reported as “inactive”. With c1ccc(P(c2ccccc2)c2ccccc2)cc1 the outcome was “inactive”. With CCOC(=O)COc1ccc(Cl)cc1Cl the outcome was “inactive”. In the case of CCN(CC)C(=S)S, the outcome is reported as “inactive”. For N#Cc1cccc(C#N)c1, the outcome was “inactive”. For C[N+](C)=CCl, the outcome was “inactive”.

Experiment: ATG_NRF2_ARE_CIS: Attagene CIS-FACTORIAL HepG2 Assay for human Nuclear Factor Erythroid 2 Related Factor 2 (NFR2) response to Antioxidant Response Elements (ARE) (AID 2282992);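 as to AC50: reporter mRNA level measured by RT-PCR and capillary electrophoresis fluorescence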
Conditions: HepG2 Attagene ARE/NRF2 reporter, transcription factor activity; actives raise or lower the signal
Summary of the method: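 Fluorescence intensity of reporter-specific cDNA fragments, separated by capillary electrophoresis, reflects mRNA induction in transfected HepG2 cells at 24 h. Activity is fitted bidirectionally, DMSO serving as baseline.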
In the case of O=C1C(Cl)=C(Cl)C(=O)C(Cl)=C1Cl, the AC50 is reported as 48.7 µM (active). For N#CCCCCC#N, the outcome was “inactive”. In the case of CC1CCC(=O)O1 (stereo not drawn), the outcome is reported as “inactive”. With COc1cc(OC)c(OC)cc1C=O the outcome was “inactive”. With CC(C)c1ccc(O)cc1 the AC50 was 49.6 µM (active). With C[N+](C)(C)CC(=O)[O-] the outcome was “inactive”. For CC(C)(c1cc(Cl)c(O)c(Cl)c1)c1cc(Cl)c(O)c(Cl)c1, the outcome was “inactive”. For O=C(NCNC(=O)NC1C(=O)NC(=O)N1CO)NC1C(=O)NC(=O)N1CO (stereo not drawn), the outcome was “inactive”. In the case of [N-]=[N+]=CC(=O)OC[C@H](N)C(=O)O, the outcome is reported as “inactive”. With COCC(=O)N(c1c(C)cccc1C)N1CCOC1=O the outcome was “inactive”. With CC(C)CCCCCCCOP(=O)(Oc1ccccc1)Oc1ccccc1 the AC50 was 19.5 µM (active). For CCC1CCC(=O)O1 (stereo not drawn), the outcome was “inactive”. For C=COCCCl, the outcome was “inactive”. For C=CCN(CC=C)C(=O)C(Cl)Cl, the AC50 was 50.9 µM (active). In the case of CC[N+](=O)[O-], the outcome is reported as “inactive”. For CC(Cc1ccc(C(C)(C)C)cc1)CN1C[C@@H](C)O[C@@H](C)C1 (stereo partly drawn), the AC50 was 35.9 µM (active). For [Cl-].[Cl-].[Cl-].[Yb+3], the outcome was “inactive”. In the case of CCOC(=O)N(C)N=O, the outcome is reported as “inactive”. For O=CNC(N1CCN(C(NC=O)C(Cl)(Cl)Cl)CC1)C(Cl)(Cl)Cl (stereo not drawn), the outcome was “inactive”. In the case of CCC[N+](=O)[O-], the outcome is reported as “inactive”. With CC(C)(O)C#N the outcome was “inactive”. With CC(C)C#N the outcome was “inactive”. With S=c1[nH]c2ccccc2[nH]1 the outcome was “inactive”. For CCCCCc1cc(O)cc(O)c1, the AC50 was 43.5 µM (active). In the case of c1ccc(Nc2ccc3ccccc3c2)cc1, the AC50 is reported as 37 µM (active). For CSc1nc(N=[N+]=[N-])nc(NC(C)C)n1, the AC50 was 100 µM (active). In the case of CC=Cc1ccc2c(c1)OCO2, the outcome is reported as “inactive”. For Cc1ccc(OP(=O)(Oc2ccc(C)cc2)Oc2ccc(C)cc2)cc1 (tested in a mixture with another compound), the outcome was “inactive”. With ClC1=C(Cl)[C@]2(Cl)[C@@H]3[C@@H](Cl)[C@H](Cl)C[C@@H]3[C@@]1(Cl)C2(Cl)Cl the outcome was “inactive”. In the case of O=S(=O)(c1ccccc1)c1ccccc1, the outcome is reported as “inactive”. In the case of CCC(C)c1cc(C(C)(C)C)cc(-n2nc3ccccc3n2)c1O (stereo not drawn), the outcome is reported as “inactive”. In the case of CC1(C)C(=O)NC(=O)NC1=O, the outcome is reported as “inactive”. For CC(=O)/C=C/c1ccccc1, the AC50 was 33 µM (active). For c1ccc(P(c2ccccc2)c2ccccc2)cc1, the AC50 was 21.5 µM (active). With CCOC(=O)COc1ccc(Cl)cc1Cl the outcome was “inactive”. For CCN(CC)C(=S)S, the AC50 was 27.8 µM (active). In the case of N#Cc1cccc(C#N)c1, the outcome is reported as “inactive”. With N#CC(c1ccccc1)c1ccccc1 the AC50 was 77.9 µM (active). In the case of C[N+](C)=CCl, the outcome is reported as “inactive”.
